Reference: PubChem BioAssay (NCATS)
Inconclusive results are not listed. Entries that show only a call come without a potency. The source made the active and inactive calls. The call rests on the fitted dose curve; in most records, active means well fitted cell-killing curve with a large enough effect; inconclusive means small, poorly fitted or top-dose-only effect, or effect the other way; inactive means no such curve, though single readings can be large or run the other way.

Columns and labels:
[1] = Quantitative High-Throughput drug screen in 47 multiple myeloma cell lines against the NCATS MIPE library collection: U266_ATCC cell viability assay (AID 1919864); further: nearly all actives have a fitted effect of over 35% in size
Summary of the method: (§1)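 Plated at 500 cells per well, myeloma lines received MIPE 4.0 compounds by pin tool. Following 48 h culture at 37 °C, CellTiter-Glo luminescence gave viability relative to DMSO and media-only controls.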

[2] = Quantitative High-Throughput drug screen in 47 multiple myeloma cell lines against the NCATS MIPE library collection: XG6_PLB cell viability assay (AID 1919865); further: nearly all actives have a fitted effect of over 40% in size
Summary of the method: as §1

[3] = Quantitative High-Throughput drug screen in 47 multiple myeloma cell lines against the NCATS MIPE library collection: UTMC2_PLB cell viability assay (AID 1919868); further: nearly all actives have a fitted effect of over 55% in size
Summary of the method: as §1

[4] = Quantitative High-Throughput drug screen in 47 multiple myeloma cell lines against the NCATS MIPE library collection: PE2_PLB cell viability assay (AID 1919869); further: nearly all actives have a fitted effect of over 35% in size
Summary of the method: as §1

[5] = Quantitative High-Throughput drug screen in 47 multiple myeloma cell lines against the NCATS MIPE library collection: KMS11_JCRBsus cell viability assay (AID 1919873); further: nearly all actives have a fitted effect of over 50% in size
Summary of the method: as §1

[6] = Quantitative High-Throughput drug screen in 47 multiple myeloma cell lines against the NCATS MIPE library collection: VP6_DJ cell viability assay (AID 1919867); further: nearly all actives have a fitted effect of over 40% in size
Summary of the method: as §1

[7] = Quantitative High-Throughput drug screen in 47 multiple myeloma cell lines against the NCATS MIPE library collection: RPMI8226_ATCC cell viability assay (AID 1919871); further: nearly all actives have a fitted effect of over 30% in size
Summary of the method: as §1

[8] = Quantitative High-Throughput drug screen in 47 multiple myeloma cell lines against the NCATS MIPE library collection: OPM2_DSMZ cell viability assay (AID 1919872); further: nearly all actives have a fitted effect of over 30% in size
Summary of the method: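 Viability readout: CellTiter-Glo luminescence following 5 min room-temperature incubation with reagent. Prior exposure: 48 h, 37C, humidified 5% CO2, 500 cells per well.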

[9] = Quantitative High-Throughput drug screen in 47 multiple myeloma cell lines against the NCATS MIPE library collection: KMS28BM_JCRB cell viability assay (AID 1919874); further: nearly all actives have a fitted effect of over 35% in size
Summary of the method: as §1

[10] = Quantitative High-Throughput drug screen in 47 multiple myeloma cell lines against the NCATS MIPE library collection: XG1_PLB cell viability assay (AID 1919866); further: nearly all actives have a fitted effect of over 35% in size
Summary of the method: as §1

[11] = Quantitative High-Throughput drug screen in 47 multiple myeloma cell lines against the NCATS MIPE library collection: PCM6_Riken cell viability assay (AID 1919870); further: nearly all actives have a fitted effect of over 30% in size
Summary of the method: as §1
Potency means the concentration at half of the fitted maximal effect.

CCCCCCCCOc1ccccc1C(=O)Nc1ccc(C(=O)OCC[N+](C)(CC)CC)cc1
Potency [1]: 20.9 µM (active)
Potency [2]: 16.6 µM (active)
Potency [3]: 16.6 µM (active)
Potency [4]: 16.6 µM (active)
Potency [5]: 18.7 µM (active)

CC(C)[N+]1(C)[C@@H]2CC[C@H]1CC(OC(=O)C(CO)c1ccccc1)C2 (some centres undefined)
Potency [1]: inactive
Potency [2]: inactive
Potency [6]: 14.8 µM (active)
Potency [7]: inactive
Potency [8]: inactive
Potency [5]: 7.43 µM (active)
Potency [9]: 8.33 µM (active)

COc1ccc2cc([C@H](C)C(=O)O)ccc2c1
Potency [1]: inactive
Potency [2]: inactive
Potency [3]: 23.5 µM (active)
Potency [7]: inactive
Potency [8]: inactive
Potency [9]: inactive

CN(C)CCc1c[nH]c2ccc(Cn3cncn3)cc12
Potency [1]: inactive
Potency [10]: inactive
Potency [6]: 2.09 µM (active)
Potency [3]: inactive
Potency [11]: inactive
Potency [7]: inactive
Potency [8]: inactive
Potency [5]: inactive
Potency [9]: inactive

CC1(C)CCC(C)(C)c2cc(NC(=O)c3ccc(C(=O)O)cc3)ccc21
Potency [1]: inactive
Potency [2]: 5.26 µM (active)
Potency [6]: 18.7 µM (active)
Potency [8]: inactive
Potency [5]: 4.18 µM (active)
Potency [9]: inactive

O=C(NCC1CCCCN1)c1cc(OCC(F)(F)F)ccc1OCC(F)(F)F (centres undefined)
Potency [1]: 9.35 µM (active)
Potency [2]: 3.32 µM (active)
Potency [6]: 3.72 µM (active)
Potency [4]: 9.35 µM (active)
Potency [11]: 4.69 µM (active)
Potency [5]: 23.5 µM (active)
Potency [9]: 18.7 µM (active)

CC(=O)NC[C@H]1CN(c2ccc(N3CCOCC3)c(F)c2)C(=O)O1
Potency [1]: inactive
Potency [2]: inactive
Potency [6]: inactive
Potency [3]: inactive
Potency [11]: inactive
Potency [8]: inactive
Potency [9]: inactive

COC(=O)N[C@H](C(=O)N[C@@H](Cc1ccccc1)[C@@H](O)CN(Cc1ccc(-c2ccccn2)cc1)NC(=O)[C@@H](NC(=O)OC)C(C)(C)C)C(C)(C)C
Potency [1]: inactive
Potency [2]: inactive
Potency [6]: 20.9 µM (active)
Potency [11]: 9.35 µM (active)
Potency [7]: inactive
Potency [8]: inactive

CN(C)CCCC1(c2ccc(F)cc2)OCc2cc(C#N)ccc21 (centres undefined)
Potency [1]: 23.5 µM (active)
Potency [6]: inactive
Potency [3]: inactive
Potency [11]: inactive
Potency [7]: 18.7 µM (active)
Potency [8]: inactive

N[C@@H](Cc1cc(I)c(Oc2cc(I)c(O)c(I)c2)c(I)c1)C(=O)O
Potency [1]: inactive
Potency [2]: inactive
Potency [6]: inactive
Potency [11]: inactive
Potency [7]: inactive
Potency [8]: inactive
Potency [5]: inactive
Potency [9]: inactive

CC(C)Oc1ccc2c(=O)c(-c3ccccc3)coc2c1
Potency [1]: inactive
Potency [2]: inactive
Potency [11]: inactive
Potency [8]: inactive
Potency [5]: inactive
Potency [9]: inactive

Cc1cccc(C#Cc2ccccc2)n1
Potency [1]: inactive
Potency [10]: 14.8 µM (active)
Potency [7]: 3.72 µM (active)
Potency [8]: inactive
Potency [9]: inactive

COc1c(O)cc2c(c1O)[C@@H]1O[C@H](CO)[C@@H](O)[C@H](O)[C@H]1OC2=O
Potency [1]: inactive
Potency [6]: inactive
Potency [4]: inactive
Potency [11]: inactive
Potency [7]: inactive
Potency [5]: inactive
Potency [9]: inactive

CC(=O)O[C@H]1C(=O)[C@@]2(C)C([C@H](OC(=O)c3ccccc3)[C@]3(O)C[C@H](OC(=O)[C@H](O)[C@@H](NC(=O)c4ccccc4)c4ccccc4)C(C)=C1C3(C)C)[C@]1(OC(C)=O)CO[C@@H]1C[C@@H]2O (some centres undefined)
Potency [1]: inactive
Potency [10]: inactive
Potency [6]: inactive
Potency [4]: inactive
Potency [7]: inactive
Potency [5]: inactive

Cc1nc(Nc2ncc(C(=O)Nc3c(C)cccc3Cl)s2)cc(N2CCN(CCO)CC2)n1
Potency [1]: 16.6 µM (active)
Potency [2]: 0.0332 µM (active)
Potency [6]: 0.0662 µM (active)
Potency [4]: 3.32 µM (active)
Potency [11]: 5.26 µM (active)
Potency [5]: 14.8 µM (active)

CCN(CCO)CCCC(C)Nc1ccnc2cc(Cl)ccc12 (centres undefined)
Potency [1]: inactive
Potency [2]: inactive
Potency [6]: inactive
Potency [7]: inactive
Potency [8]: inactive
Potency [5]: inactive
Potency [9]: inactive

CC1Cc2ccccc2N1NC(=O)c1ccc(Cl)c(S(N)(=O)=O)c1 (centres undefined)
Potency [1]: 6.62 µM (active)
Potency [2]: inactive
Potency [4]: inactive
Potency [7]: inactive
Potency [8]: inactive
Potency [5]: inactive
Potency [9]: 1.05 µM (active)

O=C(CS(=O)Cc1ccco1)NCC=CCOc1cc(CN2CCCCC2)ccn1 (centres undefined)
Potency [1]: inactive
Potency [2]: 14.8 µM (active)
Potency [6]: 16.6 µM (active)
Potency [8]: inactive
Potency [5]: inactive
Potency [9]: inactive

Clc1ccc(C(Cn2ccnc2)OCc2ccc(Sc3ccccc3)cc2)c(Cl)c1 (centres undefined)
Potency [1]: inactive
Potency [6]: 20.9 µM (active)
Potency [3]: 33.2 µM (active)
Potency [4]: 20.9 µM (active)
Potency [7]: 23.5 µM (active)
Potency [9]: 20.9 µM (active)

CC(C)C[C@H](NC(=O)[C@H](Cc1ccccc1)NC(=O)c1cnccn1)B(O)O
Potency [1]: 0.0093 µM (active)
Potency [2]: 0.0074 µM (active)
Potency [6]: 0.0074 µM (active)
Potency [3]: 0.148 µM (active)
Potency [11]: 0.0105 µM (active)
Potency [7]: 0.0187 µM (active)
Potency [8]: 0.0264 µM (active)
Potency [5]: 0.0083 µM (active)
Potency [9]: 0.0132 µM (active)

O=c1c(O)c(-c2ccc(O)cc2O)oc2cc(O)cc(O)c12
Potency [1]: inactive
Potency [2]: inactive
Potency [11]: inactive
Potency [7]: inactive
Potency [8]: inactive
Potency [5]: inactive
Potency [9]: inactive

CC(C)c1ccc2c(c1)c(SC(C)(C)C)c(CC(C)(C)C(=O)O)n2Cc1ccc(Cl)cc1
Potency [1]: 20.9 µM (active)
Potency [10]: 23.5 µM (active)
Potency [8]: inactive

Nc1cc(C(Cl)=C(Cl)Cl)c(S(N)(=O)=O)cc1S(N)(=O)=O
Potency [1]: inactive
Potency [2]: 11.8 µM (active)
Potency [4]: inactive
Potency [11]: inactive
Potency [7]: inactive
Potency [8]: inactive

N=C(N=C(N)N)N1CCOCC1
Potency [1]: 18.7 µM (active)
Potency [6]: inactive
Potency [3]: inactive
Potency [8]: inactive
Potency [5]: inactive
Potency [9]: inactive
